The nature of test [1]: Nuclear factor erythroid 2-related factor 2/antioxidant responsive element (Nrf2/ARE) small molecule agonists: qHTS cell viability counter screen in human keratinocytes (AID 1919968; active = well fitted curve in the direction sought with a large enough effect in the repeat runs; an effect the other way counts as inactive or inconclusive; also: nearly all actives have a fitted effect of over 55% in size). In a few lines: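 HaCaT ARE reporter line, 1,500 cells/well; 5 h settle, 37 C/5% CO2; cpd in DMSO pinned; 23 h exposure; CellTiter-Fluor, 1 h; fluorescence.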
A short description of test [2]: Nuclear factor erythroid 2-related factor 2/antioxidant responsive element (Nrf2/ARE) small molecule agonists: luciferase reporter gene qHTS assay in human keratinocytes (AID 1919969). Also: nearly all actives have a fitted effect of over 35% in size. Also: potency is read from the fitted curve at half-maximal effect.
Test [3] addresses Gonadotropin-releasing hormone receptor (Homo sapiens) (UniProt P30968). Description: Human gonadotropin-releasing hormone receptor (GnRHR) small molecule agonists, calcium flux assay in GnRHR-HEK293 cells (AID 1920063). Also: nearly all actives have a fitted effect of over 35% in size. An outline of the steps: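 GnRHR-HEK293, 1500 cells/well, 18 h 37 C/5% CO2; Ca dye 1 h 37 C; cpd pinned (DMSO), agonist mode; kinetic FL 480/540, 3 min, 1 s reads; 15 conc, n=3.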

The target of test [4] is KiSS-1 receptor (Homo sapiens) (UniProt Q969F8). Description: Human kisspeptin (KISS1R) small molecule agonists, calcium flux assay in KISS1R-HEK293 cells (AID 1920064; active = well fitted curve in the direction sought with a large enough effect in the repeat runs; an effect the other way counts as inactive or inconclusive). In a few lines:
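Stable human KISS1R HEK293 line; 18 h plating, 37 C/5% CO2; calcium dye 1 h 37 C; compound pin transfer; kinetic fluorescence Ex/Em 480/540, 3 min.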

Test [5] in a line: G protein-coupled receptor (GPCR) small molecule agonists, calcium flux assay: HEK293 wild type cell line counter screen (AID 1920065). An outline of the steps:
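Kinetic fluorescence at Ex/Em 480/540, recorded every second over 3 min, served as the read-out after compound addition. Each compound was tested at 15 concentrations in triplicate on cells pre-loaded with calcium dye for 1 h.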

Test [6] can be described thus: p53 small molecule agonists, cell-based qHTS assay with human liver microsomes (AID 1963577).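 Also: p53 response element beta-lactamase reporter cells with liver microsomes plus NADPH.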 An outline of the steps:
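HLM-supplemented p53RE-bla reporter assay: 16 h compound exposure at 37 C, microsomes and NADPH each 0.5 mg/mL final, read by fluorescence intensity.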

Test [7] is described as follows: p53 small molecule agonists, cell-based qHTS assay with rat liver microsomes (AID 1963578). In a few lines:
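Quantitative HTS of the Tox21 10K library: p53RE-bla cells, rat liver microsomes plus NADPH at 0.5 mg/mL final each, 16 h at 37 C, beta-lactamase fluorescence detection.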

Test [8] is described as follows: p53 small molecule agonists, cell-based qHTS assay with human liver microsomes: qHTS cell viability counter screen (AID 1963579). Also: nearly all actives have a fitted effect of over 45% in size. In a few lines: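 Viability of p53RE-bla cells is measured as CellTiter-Glo luminescence following a 16 h, 37 C incubation with compound, liver microsomes from human donors and NADPH.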
Test [9] can be described thus: p53 small molecule agonists, cell-based qHTS assay with rat liver microsomes: qHTS cell viability counter screen (AID 1963580). Also: nearly all actives have a fitted effect of over 45% in size. In a few lines: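 p53RE-bla HCT-116 cells were exposed 16 h at 37 C to compounds with rat liver microsomes (0.5 mg/mL) and NADPH (0.5 mg/mL). Viability was measured in the same wells as ATP content by CellTiter-Glo luminescence.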
The nature of test [10]: p53 small molecule agonists, cell-based qHTS assay: qHTS cell viability counter screen (AID 1963581). Also: nearly all actives have a fitted effect of over 45% in size. An outline of the steps: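 HCT-116 p53RE-bla cells, 4,000/well, plated 5 h before compound pin transfer; 16 h at 37 C; bla substrate 2 h RT; then CellTiter-Glo, 30 min RT, luminescence.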
Test [11] is described as follows: p53 small molecule agonists, cell-based qHTS assay (AID 1963582; active = well fitted activation curve with a large enough effect in the signal ratio in the repeat runs, not every such curve was filed as active; the % refers to the signal ratio). In a few lines:
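Reporter line: p53RE-bla. Pre-incubation 5 h, 37 C, 5% CO2; compound (DMSO, pin tool) 16 h, 37 C; B/G FRET substrate 2 h RT; fluorescence intensity read.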

Test [12] concerns the target 5-hydroxytryptamine receptor 2A (Homo sapiens) (UniProt P28223). Briefly: 5-hydroxytryptamine receptor 2A (HTR2A) small molecule agonists, cell-based qHTS assay (AID 1963587). Also: nearly all actives have a fitted effect of over 30% in size. An outline of the steps: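 CHO cells stably expressing human HTR2A, plated 18 h, loaded with calcium dye 1 h at 37 C. Agonist mode: compounds added and intracellular calcium fluorescence recorded kinetically for 2 min at 1 sec intervals.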

Test [13] deals with Muscarinic acetylcholine receptor M1 (Homo sapiens) (UniProt P11229). Briefly: Cholinergic receptor muscarinic 1 (CHRM1) small molecule antagonists, cell-based qHTS assay (AID 1963588). Also: nearly all actives have a fitted effect of over 40% in size. In a few lines:
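CHRM1-CHO calcium-flux assay, antagonist mode. Cells were seeded 18 h, dye-loaded 1 h at 37 C and given compound for 5 min at RT, then acetylcholine was added at 50nM. FDSS fluorescence was read 3 min; 15 concentrations, three runs.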

Test [14] shares this target. Briefly: Cholinergic receptor muscarinic 1 (CHRM1) small molecule agonists, cell-based qHTS assay (AID 1963589). Also: nearly all actives have a fitted effect of over 35% in size. In a few lines: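 Human M1 in stable CHO line; 18 h plating, 1 h dye load 37 C; cpd added (agonist mode); Ca2+ fluorescence kinetic read, 1 s intervals; 15 conc, 3 runs.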
Test [15] is described as follows: cAMP Responsive Elements (CRE) small molecule antagonists, cell-based qHTS assay (AID 1963591; active = well fitted inhibition curve with a large enough effect in the signal ratio in the repeat runs, not every such curve was filed as active; the % refers to the signal ratio). An outline of the steps:
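Beta-lactamase reporter read by FRET substrate (LiveBLAzer B/G) after 2 h at room temperature. CRE-bla HEK293T cells had received compound plus 0.25 uM (final) NKH477 for 3 h at 37 °C.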

Test [16] deals with Beta-2 adrenergic receptor (Homo sapiens) (UniProt P07550). Briefly: Adrenergic beta2 receptor (ADRB2) small molecule antagonists, cell-based qHTS assay (AID 1963592). Also: series mostly up to about 92 µM; nearly all actives have a fitted effect of over 50% in size. An outline of the steps:
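Cells (CHO, stable ADRB2 overexpression) incubated 18-20hr at 37C; compounds added from DMSO; agonist mix (1nM isoproterenol, 100uM IBMX, 25uM Ro-20-1724) added; 0.5hr RT; d2-cAMP and anti-cAMP-cryptate added; 1hr RT; 665/615 nm read.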

Test [17] has the same target. Description: Adrenergic beta2 receptor (ADRB2) small molecule agonists, cell-based qHTS assay (AID 1963593).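 Also: CHO cells stably overexpressing human ADRB2.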 An outline of the steps: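 CHO cells stably over-expressing ADRB2 were plated overnight at 37C, then dosed with compounds plus a stimulation mix containing 100uM IBMX and 25uM Ro-20-1724 for 0.5hr at room temperature. cAMP was measured by HTRF competition, 1hr.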

In test [18] the target is D(2) dopamine receptor (Homo sapiens) (UniProt P14416). Briefly: Dopamine D2 receptor (DRD2) small molecule agonists, cell-based qHTS assay (AID 1963594). Also: nearly all actives have a fitted effect of over 35% in size. In a few lines: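 HEK293 cells stably expressing human DRD2, pre-treated with PDE inhibitor Ro20-1724 (0.1 mM final) and compound 10 min at room temperature, then stimulated with NKH477 (200nM […]) for 30 min. cAMP read by HTRF (665/620 nm).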

For test [19] the target is unchanged. Description: Dopamine D2 receptor (DRD2) small molecule antagonists, cell-based qHTS assay (AID 1963595; active = well fitted inhibition curve with a large enough effect in the signal ratio in the repeat runs, with a control signal flat; the % refers to the signal ratio). In a few lines: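 Human DRD2 antagonist qHTS measuring cAMP by HTRF. The cells are exposed to compound for 10 min, then to NKH477 (200 nM) and quinpirole (12 nM) for 30 min at RT, with Ro20-1724 (0.1 mM) present throughout.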
The target of test [20] is 5-hydroxytryptamine receptor 2A (Homo sapiens) (UniProt P28223). Briefly: 5-hydroxytryptamine receptor 2A (HTR2A) small molecule antagonists, cell-based qHTS assay (AID 1963586). Also: nearly all actives have a fitted effect of over 45% in size. An outline of the steps:
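Antagonist-mode intracellular calcium assay: DOI (4 nM) added after 5 min compound pre-incubation at room temperature to dye-loaded HTR2A-CHO cells. Fluorescence followed for 3 min, sampled every second.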

Results filed as inconclusive are left out. Active and inactive are the calls of the source. Unless noted, calls follow the shape of the full dose curve.

Chain of Muscarinic acetylcholine receptor M1 (Homo sapiens) (P11229 whole entry, looked up): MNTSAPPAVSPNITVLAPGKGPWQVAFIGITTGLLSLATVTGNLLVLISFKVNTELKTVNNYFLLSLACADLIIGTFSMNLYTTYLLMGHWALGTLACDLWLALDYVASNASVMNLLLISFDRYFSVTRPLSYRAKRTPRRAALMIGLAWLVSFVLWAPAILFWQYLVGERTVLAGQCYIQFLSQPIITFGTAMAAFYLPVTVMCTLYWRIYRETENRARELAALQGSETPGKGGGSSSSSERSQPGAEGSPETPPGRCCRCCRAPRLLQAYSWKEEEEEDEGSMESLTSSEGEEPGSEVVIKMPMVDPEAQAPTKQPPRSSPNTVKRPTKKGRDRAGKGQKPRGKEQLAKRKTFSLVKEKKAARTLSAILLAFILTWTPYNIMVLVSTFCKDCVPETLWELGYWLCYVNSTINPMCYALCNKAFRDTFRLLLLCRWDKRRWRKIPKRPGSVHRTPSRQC
Chain of KiSS-1 receptor (Homo sapiens) (Q969F8 whole entry, looked up): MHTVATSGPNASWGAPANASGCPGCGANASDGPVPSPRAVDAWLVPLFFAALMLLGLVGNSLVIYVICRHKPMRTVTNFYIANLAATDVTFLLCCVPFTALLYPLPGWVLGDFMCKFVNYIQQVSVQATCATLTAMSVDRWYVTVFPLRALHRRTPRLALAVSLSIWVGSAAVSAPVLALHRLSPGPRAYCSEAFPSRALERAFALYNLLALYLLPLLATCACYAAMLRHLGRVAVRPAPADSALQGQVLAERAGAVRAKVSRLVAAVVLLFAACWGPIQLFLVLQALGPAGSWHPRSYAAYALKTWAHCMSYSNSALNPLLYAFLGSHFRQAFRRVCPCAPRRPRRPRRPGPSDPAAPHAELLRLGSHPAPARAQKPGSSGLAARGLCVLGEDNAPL
Chain of Beta-2 adrenergic receptor (Homo sapiens) (P07550 whole entry, looked up): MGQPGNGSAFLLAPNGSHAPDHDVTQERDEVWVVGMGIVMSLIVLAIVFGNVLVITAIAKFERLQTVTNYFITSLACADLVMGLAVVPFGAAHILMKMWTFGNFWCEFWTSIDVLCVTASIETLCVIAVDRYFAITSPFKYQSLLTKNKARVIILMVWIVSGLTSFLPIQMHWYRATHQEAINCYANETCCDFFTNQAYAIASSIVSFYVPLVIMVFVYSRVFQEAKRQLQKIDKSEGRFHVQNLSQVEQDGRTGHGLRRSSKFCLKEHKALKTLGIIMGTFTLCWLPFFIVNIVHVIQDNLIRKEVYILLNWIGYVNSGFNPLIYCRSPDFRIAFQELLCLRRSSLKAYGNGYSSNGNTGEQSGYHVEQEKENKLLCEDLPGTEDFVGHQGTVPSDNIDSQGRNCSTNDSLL
Chain of D(2) dopamine receptor (Homo sapiens) (P14416 whole entry, looked up): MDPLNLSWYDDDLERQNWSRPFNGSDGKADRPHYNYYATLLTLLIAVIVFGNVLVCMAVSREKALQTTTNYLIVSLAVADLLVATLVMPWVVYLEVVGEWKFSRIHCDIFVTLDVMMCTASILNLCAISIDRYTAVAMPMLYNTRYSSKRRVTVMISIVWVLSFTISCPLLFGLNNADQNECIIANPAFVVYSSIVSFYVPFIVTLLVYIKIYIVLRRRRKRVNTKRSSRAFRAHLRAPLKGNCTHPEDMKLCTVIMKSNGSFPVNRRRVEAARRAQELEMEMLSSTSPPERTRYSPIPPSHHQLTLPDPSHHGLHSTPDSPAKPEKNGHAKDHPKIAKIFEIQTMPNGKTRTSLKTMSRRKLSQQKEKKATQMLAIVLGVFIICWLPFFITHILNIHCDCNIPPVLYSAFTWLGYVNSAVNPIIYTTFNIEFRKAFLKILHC
Chain of 5-hydroxytryptamine receptor 2A (Homo sapiens) (P28223 whole entry, looked up): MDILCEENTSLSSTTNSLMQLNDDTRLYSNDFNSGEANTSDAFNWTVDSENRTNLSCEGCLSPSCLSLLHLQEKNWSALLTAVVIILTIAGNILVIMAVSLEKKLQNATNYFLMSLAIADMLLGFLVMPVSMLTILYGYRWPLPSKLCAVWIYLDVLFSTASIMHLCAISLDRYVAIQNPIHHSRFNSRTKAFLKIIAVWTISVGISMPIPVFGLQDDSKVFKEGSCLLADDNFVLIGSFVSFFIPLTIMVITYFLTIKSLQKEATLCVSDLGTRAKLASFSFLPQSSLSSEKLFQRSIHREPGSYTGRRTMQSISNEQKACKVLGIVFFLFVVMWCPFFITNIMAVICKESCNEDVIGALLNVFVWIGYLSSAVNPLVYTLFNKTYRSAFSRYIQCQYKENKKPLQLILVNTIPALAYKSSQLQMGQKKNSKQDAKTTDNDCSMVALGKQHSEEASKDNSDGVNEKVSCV
Chain of Gonadotropin-releasing hormone receptor (Homo sapiens) (P30968 whole entry, looked up): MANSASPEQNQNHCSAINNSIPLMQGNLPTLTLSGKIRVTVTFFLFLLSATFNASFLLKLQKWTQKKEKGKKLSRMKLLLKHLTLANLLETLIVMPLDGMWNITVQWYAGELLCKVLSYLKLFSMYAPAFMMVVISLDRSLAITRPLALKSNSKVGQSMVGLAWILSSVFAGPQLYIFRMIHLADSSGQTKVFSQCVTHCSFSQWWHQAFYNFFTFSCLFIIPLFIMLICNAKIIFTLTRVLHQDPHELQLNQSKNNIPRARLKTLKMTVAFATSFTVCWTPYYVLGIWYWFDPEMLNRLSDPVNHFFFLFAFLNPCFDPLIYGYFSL

`C/C=C/c1ccc(OC)c(OC)c1`: the Potency entry in [1], in [2], in test [3], in test [4], in test [5] and in test [6] was “inactive” in each case. The Potency result in test [7], in [8], in test [9], in [10], in test [11] and in [12] was “inactive” throughout. The Potency result in test [13], in test [14], in [15], in [16], in test [17] and in test [18] was “inactive” throughout. The Potency entry in [19] was “inactive”.
For the molecule `CC[N+](C)(C)c1cccc(O)c1`, the Potency entry in [1], in [2], in test [3], in [4], in [5] and in test [6] was “inactive” each time. The Potency result in test [7], in test [8], in test [9], in test [10], in test [11] and in test [20] was “inactive” throughout. The Potency result in [13], in [14], in [15], in [16], in test [17] and in test [19] was “inactive” each time.
Regarding `O=C(O)c1ccc(O)cc1O`, the Potency entry in [1], in test [2], in [3], in test [4], in test [5] and in test [6] was “inactive” in each case. The Potency result in test [7], in [8], in test [9], in [10], in test [11] and in test [20] was “inactive” each time. The Potency result in test [13], in [14], in [15], in [16], in test [17] and in [18] was “inactive” throughout. Besides, the Potency entry in test [19] was “inactive”.
As to `NS(=O)(=O)c1ccc(NC(=O)CCC(=O)O)cc1`, the Potency result in test [1], in test [2], in test [3], in [4], in test [5] and in test [6] was “inactive” each time. In addition, the Potency entry in test [7], in test [8], in [9], in test [10], in test [11] and in test [20] was “inactive” in each case. Besides, the Potency entry in test [13], in test [14], in test [15], in test [16], in test [17] and in [18] was “inactive” each time. In addition, the Potency entry in test [19] is “inactive”.
For `O=C(c1ccccc1O)c1ccccc1O`, the Potency result in test [1], in test [2], in [3], in test [4], in [5] and in test [6] was “inactive” throughout. Also, the Potency result in test [7], in test [8], in test [9], in test [10], in test [11] and in [20] was “inactive” in each case. Besides, the Potency entry in [13], in test [14], in [15], in test [16], in [17] and in test [18] was “inactive” throughout. For the same molecule, the Potency entry in [19] was “inactive”.
As to `C=C1[C@H]2CC[C@@H]3[C@H]2C(C)(C)CCC[C@]13C`, the Potency entry in test [1], in test [2], in test [3], in [4], in test [5] and in test [6] was “inactive” throughout. Besides, the Potency result in [7], in test [8], in test [9], in [10], in test [11] and in test [12] was “inactive” each time. Besides, the Potency entry in [13], in [14], in test [15], in test [16], in test [17] and in test [18] was “inactive” each time. Also, the Potency entry in test [19] is “inactive”.
On to `CCC(CO)(CO)CO`, for which the Potency result in test [1], in [2], in test [3], in test [4], in [5] and in test [6] was “inactive” each time. Moreover, the Potency entry in test [7], in [8], in test [9], in [10], in test [11] and in [20] was “inactive” in each case. Further, the Potency result in test [13], in [14], in test [15], in [16], in test [18] and in test [19] was “inactive” each time.
For `CC(=O)c1ccc2ccccc2c1`, the Potency result in test [1], in [2], in test [3], in [4], in test [5] and in test [6] was “inactive” throughout. The Potency result in test [7], in test [8], in test [9], in [10], in test [11] and in test [12] was “inactive” in each case. Also, the Potency entry in test [13], in [14], in [15], in [16], in [17] and in test [18] was “inactive” throughout. Further, the Potency entry in test [19] was “inactive”.
For the molecule `O=C1Cc2cc(Cl)ccc2N1`, the Potency entry in [1], in [2], in test [3], in [4], in test [5] and in test [6] was “inactive” throughout. The Potency result in test [7], in test [8], in [9], in test [10], in [11] and in test [20] was “inactive” each time. For the same molecule, the Potency entry in test [14], in [15], in test [17], in test [18] and in test [19] was “inactive” each time.
`O=C(O)c1cc2ccccc2nc1C(=O)O`: the Potency result in [1], in [3], in test [4], in [5], in test [6] and in [7] was “inactive” in each case. Further, the Potency entry in test [8], in test [9], in test [10], in test [11], in [20] and in [12] was “inactive” in each case. For the same molecule, the Potency result in test [14], in test [15], in test [16], in [18] and in test [19] was “inactive” in each case. Further, the Potency in [2] was 17.2 µM (active).

For the origin of these results see PubChem BioAssay (Tox21).
